Assay results from PubChem BioAssay AID1053144 (Broad Institute, 2014).
Screen size: about 3,400 compounds; about 160 (4.7%) were called active.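 Rule for the calls: active = fitted curve reaches 30% activation at a concentration no higher than the top valid tested dose, luminescence rising; inconclusive = no clear call, values can overlap the other calls; inactive = signal moving opposite to the expected increase, plus the rest.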 The list is a sample of the results. Potency and affinity values are given separately.

Assay: TCF/LEF reporter activation in neural progenitors – cell-based, iPS-derived NPC, luciferase, Wnt3a, cherry-pick, dose response (AID 1053144);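 note: Wnt3a stimulus is conditioned medium from Wnt3a-transfected mouse L cells at 5% in well; 0% = neutral control wells and 100% = CHIR-99021 positive control wells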
Conditions: Wnt3a EC25, 24 h; series mostly up to 26 µM; activation: at the top concentration

activation, inactive:
O=C(Nc1ccc2c(c1)Cc1ccccc1-2)c1ccccc1F 6.96%
Cc1ccc(C)c(N2CCN(C(=O)CCc3nc(-c4ccccc4C(F)(F)F)no3)CC2)c1 12.2%
CCOC(=O)C1CCCN(C(=O)CCc2nnc(-c3ccc(C(C)=O)s3)o2)C1 (configuration not stated) 10.3%
Cc1ccc(OCc2cc(C(=O)N3CCN(c4ccccc4)CC3)no2)cc1C 15.5%
CC(=O)Nc1cccc(NC(=O)c2cc3ccccc3o2)c1 7.51%
CC(C)(C)C(=O)Nc1ccc(C(=O)Nc2cccnc2)cc1 4.16%
COc1cc(/C=C/c2ccc3cccc(O)c3n2)cc(Cl)c1OC 2.28%
COc1cccc(/C=C/c2ccc3cccc(O)c3n2)c1OC 6.83%
COc1cc(/C=C/C(=O)OCC(=O)NCCc2ccccc2)cc(OC)c1OC 1.5%
Oc1ccc(Cl)cc1C=NN1CCCCCC1 5.75%
COc1ccc(-c2nc3ccccc3s2)cc1NC(C)=O 8.89%
CCN1CCN(C(=O)c2ccc(-c3nc4ccccc4s3)s2)CC1 6.07%
CN(CCO)c1c2c(nc3cc(-c4cccc(F)c4)nn13)CCCC2 4.94%
O=C(c1ccccc1)c1nnc(-c2ccccc2F)o1 3.17%
O=[N+]([O-])c1cccc(C2=NC(c3ccccc3)CO2)c1 (configuration not stated) 5.82%
O=C(c1cc(-c2cccc(O)c2)on1)N1CCOCC1 0.173%
O=C(c1cc(-c2cccc(O)c2)on1)N1CCCCC1 5.31%
Cc1cc(=O)oc2cc(OCC(=O)Nc3nccs3)ccc12 5.74%
Cn1cccc1/C=C1\SC(=O)N(c2ccccc2)C1=O 6.73%
CCn1cc(S(=O)(=O)CC(=O)Nc2ccc3c(c2)OCO3)c2ccccc21 1.02%
CC(=O)Oc1ccc(-c2csc(Nc3ccccn3)n2)cc1 6.84%
CC(=O)c1sc(NC(=O)c2ccc3c(c2)OCO3)nc1C 5.81%
CC(C)NC(=O)N1CCCN(c2nc3ccc(Cl)cc3s2)CC1 0.108%
CC(C)NC(=O)c1ccc2c3n(nc2c1)-c1ccc(Cl)cc1CO3 17.6%
Cc1ccc2c(c1)COc1c3ccc(C(=O)NC(C)C)cc3nn1-2 10.5%
O=C(NCCO)c1ccc2c3n(nc2c1)-c1ccccc1CO3 7.92%
C=CCNC(=O)c1ccc2c3n(nc2c1)-c1ccc(C)cc1CO3 15.7%
C[C@@H](CO)NC(=O)c1ccc2c3n(nc2c1)-c1ccc(Cl)cc1CO3 13.9%
Cc1ccc2c(c1)COc1c3ccc(C(=O)NCCO)cc3nn1-2 9.09%
O=C(c1ccco1)N1CCN(c2ccc(N3CCCCC3)nn2)CC1 7.55%
c1cn2c(Nc3ccc4c(c3)OCCO4)c(-c3ccc(N4CCOCC4)cc3)nc2cn1 9.24%
Cc1nn(C(=O)c2cccs2)c(N)c1-c1ccccc1 11.2%
